Our source for the growth inhibition values is PubChem BioAssay (NCI).

Compounds without any hit were thinned out: in the full panel of roughly 79,000, 15% have a hit. A number with no mark means an inactive call. Activity calls are given as the source filed them. No stated cut-off is given here; in the data, active means growth inhibition above about 70%; inactive means the rest.

A short description of assay [1]: NCI Yeast Anticancer Drug Screen. Data for the rad50 strain (AID 155).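 Further: 0% = growth of vehicle-only cultures of the same strain.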 The following applies: S. cerevisiae rad50 strain growth inhibition, active compounds read high. Put shortly:
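Growth of the mutant yeast was measured after compound exposure and referenced to vehicle-treated cultures.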

The nature of assay [2]: NCI Yeast Anticancer Drug Screen. Data for the mec2-1 strain (AID 157). The following applies: S. cerevisiae mec2-1 strain, active compounds read high. In short, it runs like this:
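Readout is yeast growth inhibition, normalised to vehicle-treated controls, in the mec2-1 strain exposed to compound.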

Assay [3] is described as follows: NCI Yeast Anticancer Drug Screen. Data for the sgs1 mgt1 strain (AID 161).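 Further: 0% = growth of cultures given vehicle only.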 The following applies: S. cerevisiae sgs1 mgt1 strain, active compounds read high. Put shortly:
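This yeast growth screen uses a strain with defined DNA-repair lesions; compound-treated growth is compared with vehicle-treated growth.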

Assay [4] can be described thus: NCI Yeast Anticancer Drug Screen. Data for the cln2 rad14 strain (AID 165).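 Further: 0% = growth equal to vehicle treated cultures.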 To be noted: S. cerevisiae cln2 rad14 strain, active compounds read high. In short, it runs like this: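 Relative to vehicle controls, growth inhibition of compound-treated cln2 rad14 yeast was recorded.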
A short description of assay [5]: NCI Yeast Anticancer Drug Screen. Data for the bub3 strain (AID 167). To be noted: S. cerevisiae bub3 mutant strain, active compounds read high. In short, it runs like this: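 Whole-cell yeast assay. The mutant strain was incubated with compounds, and growth inhibition was determined by comparison with vehicle-treated cells.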
A short description of assay [6]: NCI Yeast Anticancer Drug Screen. Data for the mlh1 rad18 strain (AID 175). The following applies: S. cerevisiae mlh1 rad18 strain growth inhibition, active compounds read high. In short, it runs like this:
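Test agents were incubated with a yeast strain of defined genotype (DNA damage repair defect). Inhibition of growth was derived by comparison with vehicle-exposed cultures.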

[7] abbreviates: at 5.0 µM (retest, dose inferred, filed as 0.5).
Setting [8] is: at 50.0 µM (retest, dose inferred, filed as 5.0).

For the compound `CC1NC(=O)OC1(C)c1ccccc1` (configuration not stated), the growth inhibition was 3% in assay [1] (setting [7]); -3% in assay [1] (setting [8]); 50.5% in assay [1] (at 50.0 µM); -5% in assay [2] (setting [7]); -12% in assay [2] (setting [8]); 9.2% in assay [2] (at 50.0 µM). In addition, the growth inhibition was 2% in assay [3] (setting [7]); 2% in assay [3] (setting [8]); -7.5% in assay [3] (at 50.0 µM); 1% in assay [4] (setting [7]); -4% in assay [4] (setting [8]); -35.8% in assay [4] (at 50.0 µM). Also, the growth inhibition is 10% in assay [5] (setting [7]); 30% in assay [5] (setting [8]); 12.1% in assay [5] (at 50.0 µM); 12% in assay [6] (setting [7]); 1% in assay [6] (setting [8]); -20.6% in assay [6] (at 50.0 µM).
As for `Cc1cc(S(=O)(=O)Nc2nc(N)nc(N(C)C)n2)c(SC(C(=O)O)c2ccccc2)cc1Cl` (configuration not stated), the growth inhibition in assay [1] (setting [7]) was -11%; in assay [1] (setting [8]) it was -4%; in assay [1] (at 50.0 µM), -8.65%; in assay [2] (setting [7]), -3%; in assay [2] (setting [8]), -15%; in assay [2] (at 50.0 µM), 14.1%. Moreover, the growth inhibition in assay [3] (setting [7]) is -11%; in assay [3] (setting [8]), -8%; in assay [3] (at 50.0 µM), -0.25%; in assay [4] (setting [7]), -15%; in assay [4] (setting [8]), 4%; in assay [4] (at 50.0 µM), 93.2% (active). Moreover, the growth inhibition was 14% in assay [5] (setting [7]); -17% in assay [5] (setting [8]); 16.1% in assay [5] (at 50.0 µM); -9% in assay [6] (setting [7]); -3% in assay [6] (setting [8]); 5.3% in assay [6] (at 50.0 µM).
Turning to `CCCCCC(C)NCCOC(=O)c1ccccc1` (configuration not stated), the growth inhibition in assay [1] (setting [7]) was 3%; in assay [1] (setting [8]), 78% (active); in assay [1] (at 50.0 µM), 50.8%; in assay [2] (setting [7]), -13%; in assay [2] (setting [8]), 82% (active); in assay [2] (at 50.0 µM), -10.7%. Moreover, the growth inhibition in assay [3] (setting [7]) is -8%; in assay [3] (setting [8]) it was 79% (active); in assay [3] (at 50.0 µM), 59.4%; in assay [4] (setting [7]) it was 0%; in assay [4] (setting [8]), 26%; in assay [4] (at 50.0 µM), 67.2%. The growth inhibition in assay [5] (setting [7]) is 3%; in assay [5] (setting [8]), 84% (active); in assay [5] (at 50.0 µM), 75.5% (active); in assay [6] (setting [7]), 18%; in assay [6] (setting [8]), 89% (active); in assay [6] (at 50.0 µM) it was 40.5%.
For the compound `CCCNC(=O)C(=O)NNc1ccccc1`, the growth inhibition in assay [1] (setting [7]) is 7%; in assay [1] (setting [8]) it was 64%; in assay [1] (at 50.0 µM) it was 66.8%; in assay [2] (setting [7]), 6%; in assay [2] (setting [8]), 62%; in assay [2] (at 50.0 µM), 59.1%. Also, the growth inhibition in assay [3] (setting [7]) was 10%; in assay [3] (setting [8]), 55%; in assay [3] (at 50.0 µM), 57%; in assay [4] (setting [7]), 11%; in assay [4] (setting [8]), 79% (active); in assay [4] (at 50.0 µM), 73.5% (active). Further, the growth inhibition in assay [5] (setting [7]) is -2%; in assay [5] (setting [8]) it was 95% (active); in assay [5] (at 50.0 µM), 70.7% (active); in assay [6] (setting [7]), 14%; in assay [6] (setting [8]) it was 95% (active); in assay [6] (at 50.0 µM), 90.1% (active).
With `CCCCCCCCCCCC(=O)OCCN(CCOC(=O)CCCCCCCCCCC)C(=O)COC(=O)CCCCCCCCCCC`, the growth inhibition in assay [1] (setting [7]) is -4%; in assay [1] (setting [8]), 39%; in assay [1] (at 50.0 µM) it was 99.4% (active); in assay [2] (setting [7]) it was 1%; in assay [2] (setting [8]) it was 94% (active); in assay [2] (at 50.0 µM) it was 99.7% (active). The growth inhibition in assay [3] (setting [7]) is 3%; in assay [3] (setting [8]), 92% (active); in assay [3] (at 50.0 µM), 99.8% (active); in assay [4] (setting [7]), -2%; in assay [4] (setting [8]) it was 81% (active); in assay [4] (at 50.0 µM) it was 99.3% (active). The growth inhibition was -2% in assay [5] (setting [7]); 60% in assay [5] (setting [8]); 60.4% in assay [5] (at 50.0 µM); 1% in assay [6] (setting [7]); 86% (active) in assay [6] (setting [8]); 99.3% (active) in assay [6] (at 50.0 µM).
As for `CCn1c2ccccc2n2c(=O)cc(-c3ccccc3)c(C#N)c12`, the growth inhibition was 7% in assay [1] (setting [7]); 2% in assay [1] (setting [8]); 27.1% in assay [1] (at 50.0 µM); -2% in assay [2] (setting [7]); -2% in assay [2] (setting [8]); 12.7% in assay [2] (at 50.0 µM). Besides, the growth inhibition in assay [3] (setting [7]) was -12%; in assay [3] (setting [8]), 0%; in assay [3] (at 50.0 µM), 33.6%; in assay [4] (setting [7]), 7%; in assay [4] (setting [8]), -9%; in assay [4] (at 50.0 µM), 12.3%. The growth inhibition in assay [5] (setting [7]) was 7%; in assay [5] (setting [8]), 11%; in assay [5] (at 50.0 µM), 18.4%; in assay [6] (setting [7]), -2%; in assay [6] (setting [8]), -4%; in assay [6] (at 50.0 µM), 24.4%.
Turning to `CN1C(=O)c2ccccc2C1(c1ccccc1)c1ccccc1`, the growth inhibition is 0% in assay [1] (setting [7]); 90% (active) in assay [1] (setting [8]); 30.1% in assay [1] (at 50.0 µM); 2% in assay [2] (setting [7]); 96% (active) in assay [2] (setting [8]); 14.8% in assay [2] (at 50.0 µM). For the same compound, the growth inhibition in assay [3] (setting [7]) was 4%; in assay [3] (setting [8]), 98% (active); in assay [3] (at 50.0 µM), 20.9%; in assay [4] (setting [7]), 13%; in assay [4] (setting [8]), 37%; in assay [4] (at 50.0 µM), 43.1%. Also, the growth inhibition was 5% in assay [5] (setting [7]); 62% in assay [5] (setting [8]); 45.1% in assay [5] (at 50.0 µM); 15% in assay [6] (setting [7]); 95% (active) in assay [6] (setting [8]); 56.9% in assay [6] (at 50.0 µM).
In the case of `COc1ccc2c(c1)CCC1OC(c3cccnc3)OC21` (configuration not stated), the growth inhibition was -1% in assay [1] (setting [7]); 18% in assay [1] (setting [8]); 65.8% in assay [1] (at 50.0 µM); -19% in assay [2] (setting [7]); -4% in assay [2] (setting [8]); 36.9% in assay [2] (at 50.0 µM). In addition, the growth inhibition in assay [3] (setting [7]) is -3%; in assay [3] (setting [8]) it was 8%; in assay [3] (at 50.0 µM), 75.8% (active); in assay [4] (setting [7]), -5%; in assay [4] (setting [8]), 11%; in assay [4] (at 50.0 µM), 55%. Also, the growth inhibition in assay [5] (setting [7]) was 10%; in assay [5] (setting [8]), 25%; in assay [5] (at 50.0 µM), 30.6%; in assay [6] (setting [7]), -10%; in assay [6] (setting [8]), -15%; in assay [6] (at 50.0 µM) it was 70.9% (active).
Turning to `CSc1nc(C)c(C(=O)CCN2CCOCC2)s1`, the growth inhibition is -7% in assay [1] (setting [7]); 67% in assay [1] (setting [8]); 99.5% (active) in assay [1] (at 50.0 µM); 11% in assay [2] (setting [7]); 99% (active) in assay [2] (setting [8]); 99.6% (active) in assay [2] (at 50.0 µM). For the same compound, the growth inhibition in assay [3] (setting [7]) was -4%; in assay [3] (setting [8]), 75% (active); in assay [3] (at 50.0 µM), 99.6% (active); in assay [4] (setting [7]), -6%; in assay [4] (setting [8]), 89% (active); in assay [4] (at 50.0 µM), 93% (active). Also, the growth inhibition was -12% in assay [5] (setting [7]); 92% (active) in assay [5] (setting [8]); 47.6% in assay [5] (at 50.0 µM); -5% in assay [6] (setting [7]); 88% (active) in assay [6] (setting [8]); 99.2% (active) in assay [6] (at 50.0 µM).
